From PubChem BioAssay (NCI)
“And” between values parts separate entries of the source, which are not always exact repeats. Equal entries are not always repeated. This is part of a sample that, as a whole, favours compounds with a hit. Of some 83,000 tested, about 20% had one in any assay.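 Values shown are percent growth following 48 h exposure of cells in 96-well plates to a single concentration of compound; below 10 was considered active.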 Values without a mark were called inactive. The source made the active and inactive calls.

Tested on: HL-60(TB) leukemia
Experiment: NCI-60 one-dose screen, 48 h (100 = growth as untreated, 0 = no growth, -100 = all killed)
Conditions: 10 µM unless noted

Row | SMILES | growth
1 | C(=C\c1cc(/C=C/c2ccccc2)c2ccccc2n1)/c1ccccc1 | 2.48% (active)
2 | COc1ccc(C(=O)/C=C/c2ccc(Cl)c(C(F)(F)F)c2)cc1S(N)(=O)=O | 6.1% (active)
3 | O=C(Nc1ccc(OCC(=O)c2ccc(Cl)cc2)cc1)Nc1ccc(Cl)c(C(F)(F)F)c1 | 12.5%
4 | N#Cc1ccc(C(=O)CSc2nc3c(c(Nc4ccc(S(N)(=O)=O)cc4)n2)CCC3)cc1 | 101%
5 | COc1ccc(NC(=O)Nc2nc3ccc([N+](=O)[O-])cc3s2)cc1 | 2.05% (active)
6 | Cc1cc(=O)oc2cc(OCCCCOc3ccc(/C=C/C(=O)Nc4ccccc4[N+](=O)[O-])cc3)ccc12 | 101%
7 | Cc1ccc2c(c1)nc(-c1ccccc1)n2CC(=O)N=Nc1c(O)[nH]c2ccc(Cl)cc12 | 46.2%
8 | COc1cc(/C=C/C(=O)c2ccc(NC(=O)CSc3nnc(-c4c[nH]c5ccccc45)n3-c3ccccc3)cc2)cc(OC)c1OC | 38.6%
9 | Cn1cc(-c2cc3nc(-c4cn(C)c5ncc(Br)cc45)cc(N)n3n2)c2cc(F)ccc21 | 1.38% (active)
10 | COc1ccc(C2NC(=S)NC(C)=C2C(=O)OC(C)C)cc1OC (stereo not given) | 100%
11 | O=C(COc1ccc(NC(=O)Nc2ccccc2)cc1)N=Nc1c(O)[nH]c2ccc([N+](=O)[O-])cc12 | 23.4%
12 | C/C(=N\Nc1ccc(S(N)(=O)=O)cc1)c1cnn(-c2cc(=O)[nH]c3ccc(Br)cc23)c1C | 84.7%
13 | CC12CC[C@@H]3[C@]4(C)COC(c5c(F)cccc5F)O[C@@H]4CC[C@@]3(C)[C@@H]1CC(C1=CCOC1=O)O2 (stereo not given in full) | 60.3%
14 | Cc1ccc(C(=O)NNC(=O)CSc2nc3ccccc3c(=O)[nH]2)cc1 | 93.3%
15 | COc1cc2c3c(n(CCCNCCO)c(=O)c2cc1OC)-c1nc2c(cc1C3=O)OCO2 | 38.3%
16 | CC12CC[C@@H]3[C@]4(C)COC(c5cn[nH]c5-c5cccc(Cl)c5)O[C@@H]4CC[C@@]3(C)[C@@H]1CC(C1=CCOC1=O)O2 (stereo not given in full) | 22.3%
17 | CCOC(=O)N/C(=C1/OCCN1C)[P+](c1ccccc1)(c1ccccc1)c1ccccc1 | 29.9%
18 | Nc1nnc(-c2c[nH]c3ncc(Br)cc23)c(-c2c[nH]c3ccc(F)cc23)n1 | -0.929% (active)
19 | Cn1cc(NC(=O)c2cc(NC(=O)c3ccc(C#Cc4ccccc4)cc3)cn2C)cc1C(=O)NCCCN1CCOCC1 | -67% (active)
20 | CN1CCN(Cc2ccc(C(=O)Nc3cccc(Nc4ccc5c(O)cccc5n4)c3)cc2C(F)(F)F)CC1 | -34.1% (active)
21 | Cc1ccc(C(=O)CSc2nc3ccc(C)cc3c(=O)n2-c2ccc(F)cc2)cc1 | 123%
22 | O=C(CNc1nc(-c2ccccc2)cs1)Nc1cccc([N+](=O)[O-])c1 | -8.94% (active)
23 | C/C(=N/O)c1ccc(NC(=O)CSc2nnc(-c3ccc4nc(-c5ccc(Cl)cc5)[nH]c4c3)o2)cc1 | 81.8%
24 | FC(F)(F)c1cc2c(Cl)ncnc2n1CCC1CCOCC1 | -59.6% (active)
25 | Cc1cccc(-c2nc(Nc3ccccc3C(=O)O)c3ccccc3n2)c1 | 39.4%

Row | SMILES | growth
26 | COc1ccc(/C(C)=N/N=C2C(=O)N(C)c3ccc(Br)cc32)cc1S(N)(=O)=O | 99%
27 | COc1ccsc1/C=N/NC(=O)c1[nH]c2ccc(Br)cc2c1-c1ccccc1 | -33.3% (active)
28 | Cc1cc(=O)oc2cc(OCCCCOc3ccc(/C=C/C(=O)Nc4ccccc4N)cc3)ccc12 | 0.47% (active)
29 | O=C(Cn1c(/C=C/c2ccc([N+](=O)[O-])cc2)nc2ccccc2c1=O)Nc1ccccc1 | 102%
30 | O=C(c1ccc(O)cc1)C1[C@H](c2ccc(Br)cc2)[C@@H](c2ccccc2)NC12C(=O)Nc1ccc(Br)cc12 (stereo not given in full) | 12.5%
31 | Cc1cccc(NC(=O)CSc2nc3ccc(F)cc3c(=O)n2-c2ccc(Cl)cc2)c1C | 96.4%
32 | O=C(NO)c1ccc(CNC(=O)[C@H]2Cc3c([nH]c4ccccc34)[C@H](c3ccc(Cl)cc3)N2)cc1 | 4.62% (active)
33 | N#Cc1c(-c2cccc3ccccc23)cc(-c2cccc(OCC(=O)O)c2)[nH]c1=O | 82.2%
34 | C#CCOc1cc(N(CC)CC)ccc1C(C(=O)NC(C)(C)C)N(C(=O)C1CCc2cc(F)ccc2O1)c1ccccc1F (stereo not given) | -13.5% (active)
35 | O=C(Nc1cccc(-n2cnc3cc(-c4ccc(O)cc4)ccc32)c1)C1CC1 | -16.7% (active)
36 | C#CCOc1cc(N(CC)CC)ccc1C(C(=O)NC(C)(C)C)N(C(=O)C1CCc2cc(F)ccc2O1)c1cc(C)cc(C)c1 (stereo not given) | 7.34% (active)
37 | Cc1noc2c(Cc3ccc([N+](=O)[O-])cc3)nn(CC(=O)N/N=C/c3ccc(Cl)cc3)c(=O)c12 | 87.5%
38 | O=C(c1ccc(Cl)cc1)C1[C@H](c2ccccc2Br)[C@@H](c2ccccc2)NC12C(=O)Nc1ccccc12 (stereo not given in full) | -2.22% (active)
39 | COc1ccc2[nH]c(O)c(N=Nc3nc(-c4ccc(Br)cc4)cs3)c2c1 | 73.5%
40 | COc1ccc2[nH]cc(/C=N/Nc3cccc(Cl)n3)c2c1 | 23.7%
41 | CCCCCCCCCc1ccc(C(=O)Nc2cc(C)ccc2C(=O)OC)cc1 | 97.1%
42 | Cc1cc2nc3c4ccccc4n(CCO)c3nc2cc1C | 101%
43 | O=C(CN1C(=O)/C(=C/c2ccccc2F)SC1=S)N1CCOCC1 | 82.5%
44 | Nc1cc(-c2cccc(C(=O)NCc3ccc4c(c3)OCO4)c2)ccn1 | 98.1%
45 | CN1CCN(c2ccc(C(=O)/C=C/c3cc(C(F)(F)F)ccc3Cl)cc2)CC1 | -29.3% (active)
46 | COc1cc(C2CC(c3cc(OC)c(OC)c(OC)c3)=Nc3c(N)nc(N)nc3N2)ccc1Oc1nc(Nc2ccc(F)cc2)nc(N(C)C)n1 (stereo not given) | 8.45% (active)
47 | Cc1ccc(C(=O)CSc2nc3ccc(F)cc3c(=O)n2-c2ccc(Cl)cc2)cc1 | 117%
48 | Cc1ccc(C(=O)CSc2nnc(-c3c[nH]c4ccccc34)n2-c2ccccc2)cc1 | 43.3%
49 | C#CCNC(=O)CCC(=O)OC[C@]12CC[C@@H](C(=C)C)[C@@H]1C1CC[C@@H]3[C@@]4(C)CCCNC(C)(C)[C@@H]4CC[C@@]3(C)[C@]1(C)CC2 (stereo not given in full) | -39% (active)
50 | Cc1cc(C)nc(NS(=O)(=O)c2ccc(N/C(N)=N/c3nccc(-c4ccccc4)n3)cc2)n1 | -25.8% (active)

Row | SMILES | growth
51 | Cc1ccc(-c2nc(C#N)c(S(=O)(=O)N3CCN(S(=O)(=O)c4ccccc4)CC3)o2)cc1 | -44.9% (active)
52 | O=C1c2cccc3c(N4CCN(c5ccccc5)CC4)ccc(c23)C(=O)N1c1cccc(-c2nn(-c3ccccc3)cc2-c2nc3ccccc3s2)c1 | 98.5%
53 | COc1cc(/C=C/C(=O)c2ccc(S(=O)(=O)NCCNc3nc(N(C)C)nc(N4CCOCC4)n3)cc2)cc(OC)c1OC | -64.8% (active)
54 | COc1ccc2ccccc2c1/C=C1\SC(=Nc2ccc(O)cc2)NC1=O | -29.9% (active)
55 | COc1cc2oc(-c3cccc(NC(=O)[C@H](CC(N)=O)NC(=O)OC(C)(C)C)c3)cc(=O)c2c(OC)c1OC | 67.2%
56 | S=c1c2ccccc2nc2n1CCc1c-2[nH]c2ccccc12 | 98%
57 | COC[C@@H](CC(C)C)N=C1NC(=O)/C(=C/c2ccc3ncsc3c2)N1 | 1.21% (active)
58 | COc1ccc(C(=O)Nc2sc3c(c2C#N)CCC(=O)C3)cc1C(F)(F)F | -12% (active)
59 | COc1ccc(N=Nc2c(N)nn3c(N)c(C#N)c(-c4ccccc4)nc23)cc1 | 80.8%
60 | COc1ccc(-c2nc3ccc(-c4nnc(SCc5ccccc5)o4)cc3[nH]2)cc1OC | 78.4%
61 | COc1ccc2oc(=O)c(-c3csc(N/N=C(\C)c4cc(OC)c(OC)c(OC)c4)n3)cc2c1 | 107%
62 | CC1=C(C(=O)OCc2ccccc2)C(c2c(O)cc(O)cc2O)n2c(nc3ccccc32)N1 (stereo not given) | 27.2%
63 | Cn1cc(-c2cc3nc(-c4cn(C)c5ncccc45)cc(N)n3n2)c2cc(F)ccc21 | 7.11% (active)
64 | Nc1nc(Nc2ccc(Cl)cc2)nn1Cc1cccc(Br)c1 | 34.5%
65 | O=C(CN1CCN(c2ncnc3c2cnn3-c2ccccc2)CC1)Nc1nncs1 | -45.5% (active)
66 | O=C(Nc1ccc(-c2ccc3c(c2)NC(=O)/C3=C\c2ccc[nH]2)cc1)Nc1ccc(Cl)c(C(F)(F)F)c1 | 4.76% (active)
67 | Cn1cc(-c2cc(N)n3nc(-c4cn(C)c5ccccc45)cc3n2)c2cc(F)ccc21 | -20.1% (active)
68 | COC1=C[C@]23CCC(=O)N2CCc2cc4c(cc2[C@@H]3[C@@H]1OC(=O)CCCC(C)C)OCO4 | 7.81% (active)
69 | COc1ccc(-c2cc(-c3cc(C(=O)c4ccc(Br)cc4)n4ccc(C)cc34)nc(N)c2C#N)cc1 | 96.6%
70 | CO[C@@H]1CSSC1Cn1nc(-c2ccc(Oc3ccccc3)cc2)c2c(N)ncnc21 (stereo not given in full) | 13.3%
71 | CCOc1ccc(Nc2nc3ccccc3nc2Nc2ccc(OCC)cc2)cc1 | 31.4%
72 | COc1cc(NC(=O)CSc2nnc(-c3ccc(-c4nc5ccc(Cl)cc5[nH]4)cc3)o2)cc(OC)c1OC | 8.77% (active)
73 | O=C(/C=C/c1ccc(-c2ccccc2)cc1)c1nc2ccccc2n1Cc1ccc(Br)cc1 | 35.3%
74 | CC(C)(C)c1cc(-c2cc(-c3ccccc3)[nH]c(=O)c2C#N)cc(C(C)(C)C)c1 | 82.3%
75 | NC1(c2ccc(-c3ccc4ncnc(NCc5ccccc5)c4c3)cn2)COC1 | 113% and 106%
